This excerpt belongs to a sample that is enriched for hits.
PostGolgi yeast – growth inhibition of a yeast mutant, post-Golgi transport screen; AID 739; post-Golgi transport phenotypic cell assay; inhibition, % at 10 µM; hit rate 0.9% among 98,000;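 also: yeast cells grown in 1536-well plates; yeast grown about 18 h at 30C before absorbance read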
GALR2 blocker – blocks the human galanin receptor 2. inhibition, % at 4 µM. hit rate 0.39% among 140,000. AID 828. GALR2-expressing cells, antagonist mode. O43603; in the data active = inhibition above about 27%;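 also: cells stimulated with galanin 1-16 at roughly its EC80; 0% = agonist challenge control and 100% = basal control without agonist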
PostGolgi ctrl – inhibits growth of the yeast control strain | hit rate 5% among 98,000 | efflux-deficient yeast background strain, growth absorbance A615, 16 h | inhibition, % at 10 µM
GALR2 ag – agonists of human galanin receptor 2 (GALR2) | O43603 | GALR2-expressing cells, agonist activation read-out | activation, % (concentration not given with the values) | hit rate 0.48% among 140,000 | AID 803; in the data active = activation above about 5%, passing the limit was not always enough;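 also: 0% = vehicle buffer wells and 100% = reference agonist at full effect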
S1P2 antag – blocks the human S1P2 receptor | AID 736 | cell-based S1P2 antagonist assay, inhibition at 5 uM | inhibition, % at 5 µM | O95136 | hit rate 0.21% among 97,000; in the data active = inhibition above about 45%;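 also: CRE beta-lactamase reporter cells expressing human S1P2 stimulated with S1P; 0% = agonist at EC80 alone and 100% = agonist plus reference antagonist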
Target sequence (O95136 whole entry, looked up): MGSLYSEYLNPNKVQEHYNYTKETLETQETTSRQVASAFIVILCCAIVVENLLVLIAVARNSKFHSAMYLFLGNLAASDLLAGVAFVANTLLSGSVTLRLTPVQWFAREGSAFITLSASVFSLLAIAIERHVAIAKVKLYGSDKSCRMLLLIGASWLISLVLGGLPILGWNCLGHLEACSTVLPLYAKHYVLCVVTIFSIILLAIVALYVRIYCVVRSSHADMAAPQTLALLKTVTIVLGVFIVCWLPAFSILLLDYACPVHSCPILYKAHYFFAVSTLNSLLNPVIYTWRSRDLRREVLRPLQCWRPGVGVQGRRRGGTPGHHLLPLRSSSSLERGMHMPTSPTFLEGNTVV
S1P2 ag – activates the human S1P2 receptor | S1P2-expressing cell line, agonist reporter read-out | AID 729 | hit rate 0.46% among 97,000 | activation, % at 4.5 µM; in the data active = activation above about 16%;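 also: 0% = vehicle low control and 100% = maximal reference agonist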
* hit, by the source's call; . = no result given. Rule as the data show it, unless noted: active = inhibition above about 30%; inactive = the rest.

SMILES	PostGolgi yeast	GALR2 blocker	PostGolgi ctrl	GALR2 ag	S1P2 antag	S1P2 ag
O=C(COC(=O)c1cc(-c2ccc(Cl)s2)nc2ccccc12)NCc1ccco1	-9.3	-14.1	32.7*	1.0	-19.2	1.8
CCCCOC(=O)c1ccc(NC(=O)/C=C/c2cccs2)cc1	.	-2.3	.	-1.4	.	.
CCN(CC(O)Cn1c2ccccc2c2ccccc21)S(=O)(=O)c1ccc(F)cc1 (configuration not stated)	4.0	-7.0	50.5*	-0.5	9.3	-7.2
O=C1N=C(N2CCCCC2)SC1=C1CCCCC1	5.0	5.6	1.6	-1.5	-7.5	-1.9
CC(C)[C@H](NC(=O)[C@H](CC(=O)O)NC(=O)[C@H](CCCCN)NC(=O)[C@@H](N)CCCN=C(N)N)C(=O)N[C@@H](Cc1ccc(O)cc1)C(=O)O	.	-8.0	.	-0.6	.	.
CC(NC(=O)C1(c2cccs2)CCOCC1)c1ccccc1 (configuration not stated)	.	2.1	.	-1.3	.	.
Cc1ccc(S(=O)(=O)N2CCC(=O)N(CCOC(=O)Nc3ccc(C)c(C)c3)CC2)cc1	.	-6.6	.	-1.6	.	.
COc1cc(NC(=O)CSc2nc3ccccc3n2-c2ccccc2)c(C)cc1[N+](=O)[O-]	.	6.7	.	-0.8	.	.
CCOC(=O)C1=C(CC)Nc2ccccc2N=C1NC(=O)Nc1ccc(Cl)c(Cl)c1	73.0*	1.0	65.6*	1.8	0.6	3.1
C/C(=N/O)c1ccc2c(c1)OCCOCCOc1cc(/C(C)=N/O)ccc1OCCOCCO2	.	-12.7	.	-1.6	.	.
Cc1ccc(-n2ncc(C#N)c2/N=C/N2CCOCC2)cc1	23.3	-0.5	1.8	-1.9	-3.6	-3.0
Cc1cccc(-n2c(=O)c3c(n4cnnc24)-c2ccccc2CC32CCCCC2)c1	-17.5	-9.6	45.9*	0.1	17.0	-9.0
CCN(CC)S(=O)(=O)c1ccc(NCc2ccccc2)nc1	-4.2	2.1	38.0*	-1.5	4.6	-0.4
C/C(N)=C(/C#N)C(=O)CSc1cc(Cl)ccc1Cl	.	7.5	.	0.9	.	.
Cc1ccc(-n2ncc3c(=O)n(CC(=O)OCc4ccccc4)cnc32)cc1	-1.9	10.0	35.6*	-0.4	10.8	-1.8
Cc1noc(NS(=O)(=O)c2ccc(NC(=O)CSc3nc4ccccc4s3)cc2)c1C	-2.5	-3.0	32.7*	-2.1	9.5	-1.4
CCC(=O)Nc1cccc(-c2nnc(-c3cccc(NC(=O)CC)c3)o2)c1	-2.0	5.3	9.3	-0.6	25.8	-5.9
COc1ccc(CNC(=O)C(CCSC)NC(=O)c2ccco2)cc1 (configuration not stated)	0.0	-16.1	-3.4	-1.0	-6.4	-1.7
COc1ccc(C(=O)c2ccc(N(C)C)cc2)c(OC)c1	0.8	-0.4	5.6	-1.5	4.5	-2.4
CCOc1ccc(N/N=C(/C#N)C(N)=O)cc1	104.2*	17.0	89.6*	-1.5	5.8	-6.1
Cc1ccc(Cn2ccc(=O)c(OCc3c(Cl)cccc3Cl)c2C)cc1	4.3	-12.7	47.8*	-1.9	-18.0	-4.4
O=S(=O)(NC1CC2CCC1C2)c1ccc(Br)s1 (configuration not stated)	90.1*	1.5	90.7*	-1.0	-15.5	-2.3
NS(=O)(=O)c1ccc(NC(=S)Nc2nn(Cc3ccc(Cl)cc3Cl)cc2Cl)cc1	.	-3.6	.	0.9	.	.
CCc1nc2c(cnn2-c2ccc(Cl)cc2)c(=O)n1-c1ccc(OC)cc1	4.2	-3.5	48.5*	-2.1	4.2	-0.7
COCCCn1c(CCC(=O)O)ccc1-c1cccs1	-2.5	-2.8	30.5*	-1.0	-8.1	-1.8
SMILES	PostGolgi yeast	GALR2 blocker	PostGolgi ctrl	GALR2 ag	S1P2 antag	S1P2 ag
O=C(N/N=C\c1cc(Br)ccc1O)c1ccc(S(=O)(=O)N2CCCCC2)cc1	.	21.7	.	6.1*	.	.
Cc1cc(Nc2ccccc2)n(C(=O)c2ccc(Cl)cc2)n1	.	4.9	.	-1.3	-11.2	-3.2
CNc1nc(SCc2ccc(C)cc2)nc2c1CCCC2	10.1	6.2	33.3*	-2.4	1.6	-3.9
COc1cccc(-n2nnnc2SCC(=O)Nc2ccc(C(C)=O)cc2)c1	.	19.7	.	0.2	-8.0	-2.5
CN(C)c1ccc2c(c1)OC(N)=C(C#N)C2c1cccc(F)c1 (configuration not stated)	-2.6	26.6	37.0*	1.4	.	.
COc1ccccc1-c1cc(C(=O)N/N=C/c2cccs2)c2ccccc2n1	4.3	9.5	32.6*	-1.7	7.8	-1.9
O=C(CCSc1ccc(Cl)c(Cl)c1)NC12CC3CC(CC(C3)C1)C2	1.1	9.1	39.0*	-3.6	-4.1	-2.5
COc1ccc(-c2cc(-c3ccc(C)cc3)nc(SCc3nnc(-c4ccccc4)o3)c2C#N)cc1OC	.	5.1	.	-0.2	.	.

Compound activity (PubChem BioAssay)
